Data from PubChem BioAssay (NCI).
Where “and” joins values, the source holds several entries; their conditions need not be identical. Equal values may be shown once. About 79,000 compounds went through this panel and 15% of them were active in at least one assay; those are over-represented in the sample as a whole. Cut-off read from the data, not from the text of the source: active = growth inhibition above about 70%; inactive = the rest.

Assays:
[1] = NCI Yeast Anticancer Drug Screen. Data for the rad50 strain (AID 155);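 note: 0% = growth of vehicle-only cultures of the same strain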; details: S. cerevisiae rad50 strain growth inhibition, stronger effect = higher value; at 50.0 µM unless noted
Method in brief: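 Inhibition values express reduced yeast growth in compound-treated cultures relative to vehicle-treated controls.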

[2] = NCI Yeast Anticancer Drug Screen. Data for the mec2-1 strain (AID 157); details: S. cerevisiae mec2-1 strain, stronger effect = higher value; at 50.0 µM unless noted
Method in brief: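 Each compound was tested on mec2-1 yeast, a strain altered in DNA damage repair or cell cycle control. Growth inhibition is reported relative to vehicle.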

[3] = NCI Yeast Anticancer Drug Screen. Data for the sgs1 mgt1 strain (AID 161);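 note: 0% = growth of cultures given vehicle only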; details: S. cerevisiae sgs1 mgt1 strain, stronger effect = higher value; at 50.0 µM unless noted
Method in brief: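 Test agents were incubated with a DNA-repair-mutant yeast strain. Growth was then read and compared against vehicle-treated controls.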

[4] = NCI Yeast Anticancer Drug Screen. Data for the cln2 rad14 strain (AID 165);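 note: 0% = growth equal to vehicle treated cultures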; details: S. cerevisiae cln2 rad14 strain, stronger effect = higher value; at 50.0 µM unless noted
Method in brief: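 Test compounds were added to cln2 rad14 yeast cultures; inhibition of growth was then determined by comparison with vehicle treatment.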

[5] = NCI Yeast Anticancer Drug Screen. Data for the bub3 strain (AID 167); details: S. cerevisiae bub3 mutant strain, stronger effect = higher value; at 50.0 µM unless noted
Method in brief: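 Steps: expose the mutant yeast strain to compound; grow alongside vehicle-treated cultures; measure growth; express inhibition against the vehicle cultures.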

[6] = NCI Yeast Anticancer Drug Screen. Data for the mlh1 rad18 strain (AID 175); details: S. cerevisiae mlh1 rad18 strain growth inhibition, stronger effect = higher value; at 50.0 µM unless noted
Method in brief: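 Inhibition values reflect reduced growth of mutant yeast versus vehicle-treated controls following compound exposure; the mutations affect DNA damage repair.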

Measured: growth inhibition

O=C(c1ccccc1)N1CCC(Nc2nccs2)O1 (centres undefined)
inactive: [1] -37.4% | [2] -26.1% | [3] -11.4% | [4] -9.75% | [5] -8.15% | [6] -2.35%

c1cc(-c2ncc[nH]2)ccn1
inactive: [1] -6.9% | [2] -12.2% | [3] -4.25% | [4] -4.05% | [5] 6.1% | [6] -8.2%

COC(=O)c1ccc(COC(=O)N2C=CCC2C(=O)O)cc1 (centres undefined)
inactive: [1] 20.2% | [2] -19.6% | [3] 13.4% | [4] 11.7% | [5] 4% | [6] 1.15%

CCCC1SCC(=O)N1c1nncs1 (centres undefined)
inactive: [1] 6.5% | [2] 3.5% | [3] -23.2% | [4] -29.1% | [5] -8% | [6] -30.6%

Cc1cc(OC(=O)c2c(-c3c(Cl)cccc3Cl)noc2C)n(-c2ccc(NC(=O)c3c(-c4c(Cl)cccc4Cl)noc3C)cc2)n1
inactive: [1] 36.8% | [2] 24.8% | [3] 19.7% | [4] 13% | [5] 28.1% | [6] 25.9%

CCCCCCCCCCCCCCCCCCCCCCCCC(=O)O
inactive: [1] -18.6% | [2] -22.6% | [3] -11.4% | [4] 4.15% | [5] -33.5% | [6] -25.5%

O=C(O)c1ccccc1C(=O)Nc1ccc(S(=O)(=O)Nc2nccs2)cc1
inactive: [1] -22.6% and -6.05% | [2] -15.9% and 9.8% | [3] -17.1% and 19.8% | [4] -4.7% and -20% | [5] -2.35% and -4.15% | [6] -18.5% and 25.6%

CC(C)CCCC(C)C1CCC2C3CC=C4CC(OC(=O)Nc5ccc(S(=O)(=O)NC6CCCCC6)cc5)CCC4(C)C3CCC12C (centres undefined)
inactive: [1] -1.85% | [2] -4.35% | [3] 12.7% | [4] -38.1% | [5] -12.4% | [6] 8.25%

Nn1c(CCCl)nc2c(Br)cc(Br)cc2c1=O
inactive: [1] 13.8% | [2] 2.9% | [3] -2.45% | [4] 3.25% | [5] 12.6% | [6] 8.5%

CCC(=O)OCC(CC(=O)NCCc1ccccc1)=NCCc1ccccc1
inactive: [1] 18.6% | [2] -0.6% | [3] 16.6% | [4] 9.15% | [5] 2.55% | [6] 14.9%

CCCC(=O)n1ccc2ccccc21
inactive: [1] -14.8% | [2] -37.6% | [3] 7.45% | [4] 13.4% | [5] -12.9% | [6] 1.6%

CC1=NN(C(=O)Cc2ccccc2)C(=O)/C1=C\C=C\c1ccccc1
inactive: [1] 11.3% | [2] -28.2% | [3] -20.6% | [4] -9.2% | [5] -15.2% | [6] -7.85%

O=C(N/N=C/c1ccc2c(c1)OCO2)c1ccccc1
inactive: [1] 12.7% | [2] -11.1% | [3] 6.25% | [4] -35.5% | [5] 1.8% | [6] 22.4%

CC(=O)OCC1OC(OC(C)=O)C(OC(C)=O)C(OC(C)=O)C1OC(C)=O (centres undefined)
inactive: [1] -0.8% and 33.3% | [2] 0.25% and 9.6% | [3] -17.5% and 21.1% | [4] -30.9% and 11.5% | [5] -14.4% and 5.45% | [6] -26.1% and 8.9%

Cc1cc(=O)[nH]c(NNC(C#N)c2ccc(O)cc2)n1 (centres undefined)
inactive: [1] -26% | [2] -51.3% | [3] -48.4% | [4] -7.6% | [5] -18.6% | [6] -41.8%

CN(CCNC(=O)C1CCCCC1C(=O)O)c1ccccc1 (centres undefined)
inactive: [1] 5% | [2] 22.3% | [3] 1% | [4] 0.15% | [5] 13.6% | [6] -10.2%

C[N+](C)=c1nc(N2CCOCC2)ss1
inactive: [1] 1.95% | [2] 0.65% | [3] 6.8% | [4] 8.95% | [5] -63.4% | [6] -16.9%

Oc1ccc2ccccc2c1/C=C/c1ccc2c(Br)cc(Br)c(O)c2n1
inactive: [1] 60.6% | [2] 41.1% | [3] 28.7% | [4] 38% | [5] 64.9% | [6] 65.3%

O=C(Nc1ccc(Cl)cc1)C(Cl)C(Cl)c1ccc(Cl)cc1 (centres undefined)
inactive: [1] -15.6% | [2] -6.3% | [3] -7.65% | [4] -22.4% | [5] 9.05% | [6] -23.1%
